Test [1] is described as follows: Cytotoxicity counterscreen for inhibitors of SARS-CoV-2 cell entry (AID 1645845). Note: nearly all actives have a fitted effect of over 50% in size. The note with it: outcome: dose series up to 57.1 µM unless noted. A digest of the protocol:
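ATP-content luminescence (ATPLite 1step, 15 min RT) read after 48 h compound exposure of Expi293F cells stably expressing human ACE2; normalized to cells-only wells and media-only wells.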
Background: The purpose of a counterscreen is to sort out artefacts and off-target activity.

A short description of test [2]: Primary qHTS to identify inhibitors of SARS-CoV-2 cell entry (AID 1645846). Note: nearly all actives have a fitted effect of over 45% in size. To be noted: SARS-CoV-2 pseudovirus cell entry assay, luminescence; activity change, negative = inhibition: at 57.1 µM (top of the series) unless noted. The method in brief: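 Data are normalized to wells receiving SARS-CoV-2-S pseudoparticles and those given bald particles. Entry signal was luciferase luminescence in stable hACE2 Expi293F cells, 48 hr post-infection, after 1 hr compound pretreatment.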
Background: qHTS replaces the single test concentration by a dilution series.

SMILES strings stand for the structures. Records with an inconclusive call do not appear. Active and inactive are the calls of the source. Calls come from the whole dose curve. Peptide text beside a SMILES is read from it.
Potency is the fitted concentration of half-maximal effect.

For `CC(Nc1ncnc2nc[nH]c12)c1cc2cccc(Cl)c2c(=O)n1-c1ccccc1` (stereo not given), in test [1], the Potency entry is “inactive”. The activity change, negative = inhibition in test [2] is -36.2%.
On the same counts, the results for `Nc1cc(COc2c(Cl)cc(C[C@H](N)C(=O)O)cc2Cl)c2oc(-c3ccccc3)nc2c1` are “inactive” and -18.9%.
On to `CN(C)C(N)=NC(=N)N`, for which the outcome in test [1] and in test [2] was “inactive [setting not given]” in each case.
Turning to `NC(=O)c1cc(F)cc2c1C(=O)N(C1CCN(C3CCC(F)(F)CC3)CC1)C2`, in test [1], the Potency result was “inactive”. The activity change, negative = inhibition in test [2] was -24%.
For `O=C(COCC(=O)N1CCN(C(c2ccccc2)c2ccccc2)CC1)Nc1ccc(Cl)cc1C(=O)O` the same measures were “inactive” and -0.414%.
Turning to `OCCn1cc(-c2ccc3c(c2)CC/C3=N\O)c(-c2ccncc2)n1`, the Potency result in test [1] and in test [2] was “inactive” each time.
Consider `CC(C)N(CCCNC(=O)Nc1ccc(C(C)(C)C)cc1)C[C@H]1O[C@@H](n2ccc3c(N)ncnc32)[C@H](O)[C@@H]1O`, for which, in test [1], the Potency result is “inactive”. Besides, the activity change, negative = inhibition in test [2] is -9.11%.
On the same counts, the results for `O=C(Nc1nccs1)C(c1cc(F)ccc1O)N1Cc2ccccc2C1=O` (stereo not given) are “inactive” and -14.9%.
On the same counts, the results for `Nc1nccn2c(C3CCC(C(=O)O)CC3)nc(-c3cc4cccc(Cl)c4[nH]3)c12` (stereo not given) are “inactive” and -18%.
Turning to `CC1(N)CCN(c2cccnc2NC(=O)c2nc(-c3ncccc3C(F)(F)F)cnc2N)CC1`, the Potency result in test [1] was “inactive”. Moreover, the Potency in test [2] was 14.1 µM (active).
In the case of `C[C@@H]1O[C@@H](O[C@@H]2\C=C/C=C\C=C/C=C\C[C@H](C)OC(=O)/C=C\[C@H]3O[C@@H]3C[C@H](O)C[C@]3(O)C[C@@H](O)[C@@H](C(=O)O)[C@H](C2)O3)[C@H](O)[C@H](N)[C@@H]1O`, the Potency result in test [1] is “inactive”. Moreover, in test [2], the activity change, negative = inhibition was -17.3%.
`COc1ccc2c(c1)CC[C@@H]1[C@@H]2CC[C@]2(C)[C@@H](NCCCCCCN3C(=O)C=CC3=O)CC[C@@H]12`: the Potency entry in test [1] and in test [2] was “inactive” in each case.
Consider `N[C@@H](CCC(=O)O)C(=O)N[C@@H](Cc1c[nH]c2ccccc12)C(=O)O` (H-Glu-Trp-OH), for which the Potency entry in test [1] and in test [2] was “inactive” throughout.
In the case of `Cc1[nH]cnc1CN1CCN(C(=O)N[C@@H](CC(C)C)C(=O)O)[C@@H](Cc2ccccc2)C1=O`, in test [1], the Potency result was “inactive”. In addition, the activity change, negative = inhibition in test [2] was determined as 3.22%.
In the case of `CC1=NN(c2ccc(C(=O)O)cc2)C(=O)/C1=C/c1ccc(-c2cc(C)c(C)cc2[N+](=O)[O-])o1`, the Potency result in test [1] and in test [2] was “inactive” in each case.
As to `C[C@@H]1CCN(C(=O)N2CCCC2)C[C@@H]1N(C)c1ncnc2[nH]ccc12`, the Potency result in test [1] and in test [2] was “inactive” in each case.
Turning to `Cc1nn(C)c(COc2ccc(N3CCN(S(=O)(=O)N(C)C)CC3)cc2)c1-c1cccc2c(CCCOc3cccc4ccccc34)c(C(=O)O)n(CCN3CCOCC3)c12`, the Potency result in test [1] was “inactive”. For the same compound, the activity change, negative = inhibition in test [2] was -18.4%.
Consider `Cc1ccc(Nc2cc(N[C@@H]3CCCC[C@@H]3N)nnc2C(N)=O)nc1C`, for which the Potency entry in test [1] and in test [2] was “inactive” in each case.
As for `CCOc1cc(/C=C2/C(=O)N(c3ccccc3)N=C2C)cc(Cl)c1OCC(=O)OC`, the Potency entry in test [1] is “inactive”. The activity change, negative = inhibition in test [2] is -12.7%.
For the compound `COc1cc2nc(-c3cc(F)ccc3O)nc(N[C@@H]3CNC[C@H]3C(C)(C)O)c2cc1OC`, the Potency was 3.98 µM (active) in test [1] and 5.01 µM (active) in test [2].
On to `CCOCc1nc2c(N)nc3ccccc3c2n1CC(C)(C)O`, for which the Potency entry in test [1] is “inactive”. For the same compound, the activity change, negative = inhibition in test [2] was -25%.
Consider `Cc1ccc(-c2nc(N)nc3c2nnn3Cc2cccc(CO[C@H]3CCOC3)n2)o1`, for which the Potency result in test [1] was “inactive”. Also, the activity change, negative = inhibition in test [2] is -15.2%.
Consider `NC[C@H]1O[C@H](O[C@H]2[C@H](O)[C@@H](O[C@H]3O[C@H](CO)[C@@H](O)[C@H](N)[C@H]3O)[C@H](N)C[C@@H]2N)[C@H](N)C[C@@H]1O`, for which the Potency entry in test [1] is “inactive”. In test [2], the activity change, negative = inhibition was -8.09%.
For `COc1cccc(OCCCN)c1-c1cc(Nc2cnc(C#N)cn2)n[nH]1` the same measures were “inactive” and -33%.
`FC(F)(F)c1ccc(CNc2ccc(Cc3c[nH]c4ncc(Cl)cc34)cn2)cn1`: the Potency result in test [1] was “inactive”. The activity change, negative = inhibition in test [2] was -1.72%.
`CN[C@@H]1[C@@H](O)[C@@H](O[C@@H]2[C@@H](O)[C@H](O[C@H]3O[C@H](CN)[C@@H](O)[C@H](O)[C@H]3O)[C@@H](N)C[C@H]2NC(=O)C(O)CN)OC[C@]1(C)O` (stereo not given in full): the Potency result in test [1] and in test [2] was “inactive” throughout.
Regarding `CN1C(N)=N[C@](C)(c2cc(NC(=O)c3ccc(F)cn3)ccc2F)CS1(=O)=O`, the Potency result in test [1] was “inactive”. Also, the activity change, negative = inhibition in test [2] was -0.893%.
As to `COc1cc2c(NC3CCN(C4CCCCC4)CC3)nc(N3CCCN(C(C)C)CC3)nc2cc1OCCCN1CCCCC1`, the figures for the Potency in test [1] and in test [2] were 22.4 µM (active) and 11.2 µM (active), respectively.
Consider `Cc1nc(NC(=O)N2CCC[C@H]2C(N)=O)sc1-c1ccnc(C(C)(C)C(F)(F)F)c1`, for which the Potency result in test [1] is “inactive”. In addition, in test [2], the activity change, negative = inhibition was -35.1%.
Regarding `Cc1onc(-c2ccc(F)cc2)c1COc1ccc(C(=O)N2CCS(=O)(=O)CC2)cn1`, the Potency result in test [1] is “inactive”. In test [2], the activity change, negative = inhibition is -25.8%.
